Screening results: PubChem BioAssay, Broad Institute
Pf Dd2 inh – P. falciparum Dd2 growth inhibitors, primary screen, SYBR Green fluorescence, single dose replicates. 94,000 compounds, 2.3% hits. AID 1159554, 2015. activity change, % at 10 µM. 72 h; hits give low values; in the data active = activity change below about -80%; inconclusive = no clear call, values can overlap the other calls
T cruzi growth-1 – T. cruzi intracellular proliferation inhibitors, primary screen, cell-based, beta-gal Tulahuen parasites, NIH3T3 host, luminescence; T. cruzi beta-gal in NIH3T3, GalScreen luminescence, 90 h; inhibition, % at 8.34 µM; 77,000 compounds, 5.9% hits;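 active = mean inhibition above about 93%, with at least 55% of replicates each passing it, limit read from the data, passing the limit was not always enough; inconclusive = only one of those two conditions holds; inactive = neither condition holds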
C diff HTS – C. difficile growth inhibitors, primary screen, HTS. Clostridium difficile clinical isolate growth, OD600, 24 h; hits give low values. AID 1259249, 2017. growth activity, negative = inhibition, % at 16 µg/mL (by protocol). 86,000 compounds, 0.25% hits;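 active = mean growth activity at or below -80% and every replicate also at or below -80%; inconclusive = mean at or below -80% but some replicate above -80%; inactive = mean growth activity above -80%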;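 also: 0% = DMSO wells and -100% = levofloxacin 16 µg/mL wells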
T cruzi growth-2 – T. cruzi intracellular proliferation inhibitors, confirmation, cell-based, NIH3T3 host, beta-gal parasite, luminescence, cherry-pick; shares compounds with T cruzi growth-1; T. cruzi beta-gal in NIH3T3, GalScreen luminescence, 90 h; inhibition, % at 8.35 µM; 5,600 compounds, 72% hits; AID 651739, 2012;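 active = mean replicate inhibition above about 95% and at least 55% of replicates individually reaching it, limit read from the data; inconclusive = only one of the two criteria is met; inactive = neither criterion is met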
T cruzi growth-3 – inhibitors of intracellular T. cruzi replication, confirmation, NIH3T3 host cells, beta-gal parasites, cherry-pick, set 2; shares compounds with T cruzi growth-1; T. cruzi beta-gal in NIH3T3, GalScreen luminescence, 90 h; inhibition, % at 2.09 µM; 5,600 compounds, 21% hits;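 active = mean inhibition above about 95%, with at least 55% of replicates also reaching it, limit read from the data; inconclusive = meets just one of the two conditions; inactive = meets neither condition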;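 also: plate controls were neutral control median for no effect and positive control median for full effect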
NIH3T3 tox – cytotoxicity in mouse NIH/3T3 fibroblasts, confirmation, cytotoxicity control for T. cruzi proliferation inhibitor project, cell-based, cherry-pick, single point; shares compounds with T cruzi growth-1; NIH/3T3 viability, CellTiter-Glo ATP luminescence, 90 h; cytotoxicity (signal decrease), % at 8.35 µM; 5,600 compounds, 14% hits; AID 651742, 2012;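 active = mean signal decrease across replicates above about 35% based on untreated-well scatter, with enough replicates individually passing, limit read from the data; inconclusive = no rule stated though some were filed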;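 also: 0% = median of neutral control wells and 100% = median of positive control wells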
NIH3T3 tox 2 – NIH/3T3 fibroblast cytotoxicity, confirmation, cytotoxicity control, cell-based, cherry-pick, single point, set 2; shares compounds with T cruzi growth-1; NIH/3T3 viability, CellTiter-Glo ATP luminescence, 90 h; inhibition, % at 24.9 µM; 5,600 compounds, 56% hits; AID 651744, 2012;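 active = mean loss of cell viability signal at or above a set limit, and enough replicates individually reaching it; inconclusive = meets only the mean limit or only the replicate share; inactive = meets neither condition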;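 also: 0% = median of neutral control wells and 100% = median of positive control wells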
The depositor's hits bear a star; u = inconclusive; x = not tested or not shown. Rows were chosen to be rich in hits. Some 6.7% of all compounds tested hit in one or more screens of this group.

SMILES | Pf Dd2 inh | T cruzi growth-1 | C diff HTS | T cruzi growth-2 | T cruzi growth-3 | NIH3T3 tox | NIH3T3 tox 2
O=C(C[C@@H]1CC[C@H]2[C@@H](COC[C@@H](O)CN2S(=O)(=O)c2cccc(F)c2)O1)Nc1ccc(-c2ccccc2)cc1 | 4 | 92 | -39 | x | x | x | x
CCS(=O)(=O)N1CC2(CN(Cc3ccccc3OC)[C@@H](CO)c3c2c2ccc(OC)cc2n3C)C1 | 35 | x | x | x | x | x | x
CNC(=O)C[C@@H]1CC[C@@H]2[C@@H](COc3ccc(NC(=O)Nc4cccc(F)c4)cc3C(=O)N2C)O1 | 12 | 26 | 3 | x | x | x | x
C[C@@H]1CN([C@@H](C)CO)C(=O)c2cccc(NC(=O)Nc3ccc(C(F)(F)F)cc3)c2O[C@@H]1CN(C)C | -29 | x | 16 | x | x | x | x
C[C@@H]1CN([C@H](C)CO)C(=O)c2cccc(NC(=O)CCCCCC(=O)Nc3ccccc3N)c2O[C@@H]1CN(C)Cc1ccccc1 | -78 | x | -5 | x | x | x | x
COCC#Cc1cnc2c(c1)C(=O)N([C@H](C)CO)C[C@@H](C)[C@@H](CN(C)S(=O)(=O)c1ccccc1)O2 | 8 | 11 | 1 | x | x | x | x
Cc1ccccc1S(=O)(=O)N1CC[C@@H]2[C@H](CO)Nc3ccc(-c4ccccc4)cc3[C@@H]21 | 1 | 107* | 17 | 102* | u | 12 | 104*
Cc1noc(C)c1S(=O)(=O)Nc1ccc2c(c1)C(=O)N([C@H](C)CO)C[C@H](C)[C@@H](CN(C)S(=O)(=O)c1ccc(Cl)cc1)O2 | -17 | -43 | -3 | x | x | x | x
Cc1ccc(-c2ccc3c(c2)O[C@H](CN(C)Cc2cccnc2)[C@@H](C)CN([C@H](C)CO)S3(=O)=O)cc1 | u | 119* | 3 | 99* | 112* | 80* | 92*
Cc1ccccc1S(=O)(=O)N1CC[C@@H]2[C@@H](CO)Nc3ccc(-c4cccc(F)c4)cc3[C@@H]21 | 14 | 98* | 0 | 104* | 112* | 59* | 106*
C[C@@H]1CCCCO[C@H](CN(C)C(=O)Nc2ccccc2)[C@H](C)CN([C@@H](C)CO)C(=O)c2cc(NC(=O)Nc3ccc(C(F)(F)F)cc3)ccc2O1 | -39 | x | 7 | x | x | x | x
C[C@H]1CN([C@@H](C)CO)C(=O)Cc2cc(NS(=O)(=O)c3ccc(F)cc3)ccc2O[C@H]1CN(C)CC1CC1 | 2 | x | -1 | x | x | x | x
Cc1ccccc1S(=O)(=O)N1C[C@H](O)COC[C@H]2O[C@H](CC(=O)N3CCN(C)CC3)CC[C@@H]21 | x | 1 | -4 | x | x | x | x
N#C[C@H]1[C@H](c2ccc(C3=CCCC3)cc2)[C@H](CO)N1C(=O)C1CC1 | -13 | 102* | -2 | 96* | 50 | 8 | 15
CCCC#Cc1ccc([C@@H]2[C@@H](C#N)N(C(=O)C3CCCC3)[C@H]2CO)cc1 | -23 | 102* | -5 | 96* | 102* | 24 | 39*
O=C(Nc1ccccc1)N1CCCCN2[C@H](CO)[C@H](c3ccc(C#Cc4ccccn4)cc3)[C@H]2C1 | -25 | 104* | 12 | 99* | 61 | -8 | 13
COCC(=O)N1[C@H](CO)[C@H](c2ccccc2)[C@@H]1C#N | 37 | -25 | -2 | x | x | x | x
O=C(C[C@H]1CC[C@H](NC(=O)C2CCC2)[C@H](CO)O1)NCc1ccccc1Cl | 16 | -78 | -1 | x | x | x | x
COc1ccc(S(=O)(=O)N2CCCCN3[C@@H](CO)[C@H](c4ccc(C5=CCCC5)cc4)[C@@H]3C2)cc1 | 5 | u | 10 | 104* | 88 | 27 | 104*
C[C@@H]1CN([C@H](C)CO)C(=O)c2cc(C#CCN(C)C)cnc2O[C@@H]1CN(C)Cc1ccc(F)cc1 | 23 | 13 | -2 | x | x | x | x
C[C@@H]1CN([C@@H](C)CO)S(=O)(=O)c2ccc(-c3cccc(F)c3)cc2O[C@H]1CN(C)C(=O)c1cccc(F)c1 | -44 | 100* | 3 | 98* | 85 | 53* | 40*
C[C@H](CO)N1C[C@H](C)[C@@H](CN(C)C)Oc2cc(-c3ccc(F)cc3)ccc2S1(=O)=O | -4 | 43 | -6 | x | x | x | x
C[C@H]1CN([C@@H](C)CO)C(=O)c2cc(NC(=O)Nc3ccc(C(F)(F)F)cc3)ccc2O[C@@H]1CN(C)S(=O)(=O)c1cccs1 | -8 | 90 | -6 | x | x | x | x
C[C@H](CO)N1C[C@H](C)[C@H](CN(C)C(=O)Nc2ccc3c(c2)OCO3)OCCCC[C@H](C)Oc2ccc(NC(=O)Nc3cccc4ccccc34)cc2C1=O | 39 | 62 | -3 | x | x | x | x
CC(C)NC(=O)Nc1ccc2c(c1)C(=O)N([C@H](C)CO)C[C@@H](C)[C@@H](CN(C)Cc1ccc(-c3ccccc3)cc1)O2 | 7 | 6 | -14 | x | x | x | x
SMILES | Pf Dd2 inh | T cruzi growth-1 | C diff HTS | T cruzi growth-2 | T cruzi growth-3 | NIH3T3 tox | NIH3T3 tox 2
CC(C)CC#Cc1ccc2c(c1)O[C@H](CN(C)S(=O)(=O)c1ccc(F)cc1)[C@H](C)CN([C@@H](C)CO)S2(=O)=O | -77 | x | 9 | x | x | x | x
O=C(NCC[C@H]1CC[C@H](NS(=O)(=O)c2ccc(Cl)cc2)[C@@H](CO)O1)Nc1ccc(F)cc1 | 12 | x | -5 | x | x | x | x
COc1ccc(C#Cc2ccc3c(c2)[C@]2(C(=O)N3)[C@H](c3ccc(O)cc3)N3[C@H](c4ccccc4)[C@H](c4ccccc4)OC(=O)[C@H]3[C@@H]2C(=O)N2CCCCCCC2)cc1 | x | x | 1 | x | x | x | x
Cc1noc(C)c1S(=O)(=O)N(C)C[C@@H]1OCCCC[C@@H](C)Oc2ccc(NC(=O)Nc3cccc4ccccc34)cc2C(=O)N([C@@H](C)CO)C[C@H]1C | -42 | 104* | -1 | 84 | 55 | -14 | -5
COc1ccc(-c2ccc3c(c2)[C@@H]2[C@@H](CCN2S(=O)(=O)c2ccccc2C)[C@H](CO)N3)cc1 | -55 | 89 | -2 | x | x | x | x
C[C@H]1CN([C@@H](C)CO)S(=O)(=O)c2ccc(C#CCN(C)C)cc2O[C@H]1CN(C)S(=O)(=O)c1cccc(F)c1 | -17 | x | 1 | x | x | x | x
CC(C)(C)[S@@](=O)N1Cc2cc(C(=O)NCCN3CCCC3)nc(-c3cccc(-c4ccc(C#N)cc4)c3)c2[C@H]1CCO | -77 | 33 | x | x | x | x | x
CCC(=O)N1CCCCN2[C@H](CO)[C@H](c3ccc(-c4cccnc4)cc3)[C@H]2C1 | -69 | 114* | 2 | 37 | 24 | -3 | 9
CO[C@@H]1CN(C)C(=O)c2ccc(NC(=O)Nc3ccccc3F)cc2OC[C@@H](C)N(Cc2ccccc2F)C[C@H]1C | -90* | 117* | x | 106* | 111* | -3 | -1
